# Experimental data published in the supplement of paper PMC3334620.
# In all, about 33,000 sequences were measured (“E-score (-0.5 to 0.5)”: median about -0.0059, highest 2% from about 0.26 on). The list comes from a sample in which the highest values are over-represented; it also holds similar and randomly drawn sequences.
# Target: T1, Cin5 (UniProt P40917)
# T1 sequence: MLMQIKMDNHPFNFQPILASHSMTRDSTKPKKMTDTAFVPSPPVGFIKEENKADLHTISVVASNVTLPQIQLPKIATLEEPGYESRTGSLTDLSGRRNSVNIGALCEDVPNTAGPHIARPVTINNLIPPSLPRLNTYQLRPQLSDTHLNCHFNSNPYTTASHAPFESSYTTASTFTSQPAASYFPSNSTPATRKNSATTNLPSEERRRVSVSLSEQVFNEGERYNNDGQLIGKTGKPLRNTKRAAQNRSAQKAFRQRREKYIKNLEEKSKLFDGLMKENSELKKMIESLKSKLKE
# Assay: PBM E-score (8-mer binding enrichment) (E-score (-0.5 to 0.5)); higher = stronger / more preferred TF binding
# Settings: protein concentration: 100 nM; construct: GST-full length
# Protocol: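 Universal 'all 10-mer' protein binding microarrays (Agilent AMADID 015681) probed with GST-tagged S. cerevisiae TFs (full-length or DBD) made by in vitro transcription/translation (PURExpress), about 100-200 nM. Bound TF was detected with fluorescent anti-GST. Each ungapped 8-mer (which stands for itself and its reverse complement) is scored by the PBM enrichment score (E-score), a modified Wilcoxon-Mann-Whitney statistic from -0.5 to +0.5, computed with the Universal PBM Analysis Suite. Scale: above 0.35 generally sequence-specific binding.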
row,Sequence,PBM E-score
1,ATATATAA,0.335
2,CAAGCGAA,0.187
3,CGACGTAC,-0.00505
4,AGATTGAA,0.0552
5,ATTCCGCG,0.261
6,AATAATCA,0.257
7,GCTTTGTA,0.174
8,CAACATAC,0.125
9,CTTAATGA,0.0487
10,TAATCAAA,0.329
11,AGACTCCG,-0.121
12,GCTACATA,0.0756
13,CCGAAAGC,-0.328
14,AATGTAAT,0.301
15,GCTCAAAA,-0.00649
16,ACATGTTA,0.126
17,CTGCAGTC,-0.165
18,GCACTCGA,0.0449
19,AGGGTGCA,-0.148
20,CCGGGTCG,-0.131
21,ATTGGTGC,0.134
22,CCCTAGAC,-0.112
23,TGGTAACA,-0.0163
24,CGTATTAA,0.106
25,AAGATTAC,0.255

row,Sequence,PBM E-score
1,AGTAAGCG,0.354
2,AGTATCAC,0.0484
3,AAGAAAAT,0.159
4,CTGTGACC,0.0399
5,TGGAGCCA,-0.184
6,ATTATAAT,0.265
7,ACGGCGTC,-0.0496
8,GCATTCCA,-0.196
9,AAAGGGCA,-0.174
10,AATTGTGC,0.124
11,GACGTACC,-0.0136
12,ACGCTCAC,0.0871
13,GATTCACA,0.0537
14,ACGCAGCC,-0.0404
15,AAATAGAC,0.143
16,ATCACGTG,0.124
17,ATTATATC,0.197
18,AATCCTAA,0.0229
19,ACCAATTG,-0.0132
20,AACAAATT,0.274
21,AATACAAA,0.342
22,CTACTCAG,-0.0922
23,CATATTTC,0.0909
24,AATAAATA,0.293
25,CATATTTA,0.157

row,Sequence,PBM E-score
1,TATATTGA,0.287
2,AGGGCCAA,-0.313
3,CTATATAA,0.0999
4,GTAAGCAC,0.319
5,AACAAGTA,0.0249
6,ATCAGTGG,0.0229
7,ATTACCTC,0.142
8,TCATTAAA,0.353
9,CACCTTGA,0.00105
10,GATCTGGA,-0.125
11,GCAAAAGC,-0.0287
12,ATACTGAT,0.283
13,GGGGCACC,-0.367
14,GGTATTAC,0.271
15,CATCGATA,0.258
16,GACGTAAA,0.103
17,CTAGCCTC,-0.159
18,TATGTAAA,0.286
19,CAATTGGC,0.165
20,ATACTAAC,0.166
21,CAGTCCGA,-0.0341
22,ATATCGCA,-0.00978
23,CCTTGTTA,-0.0571
24,TAATGATA,0.298
25,CAAGACCA,-0.0752

row,Sequence,PBM E-score
1,AACATTAC,0.148
2,TGCTTAAA,0.102
3,CGGAATGA,0.146
4,CTTACTAA,0.313
5,TAGATGCA,0.0348
6,TATTACGA,0.257
7,CTCTATAC,-0.0333
8,ATAATTAG,0.241
9,TGAGACCA,-0.078
10,ATATCCCC,0.0837
11,ATCACCTG,0.148
12,GCCAGCCA,-0.193
13,AAGAACAA,0.197
14,GTAATTTA,0.27
15,AACCCTGC,-0.0766
16,AGTTACTC,0.0474
17,AGGAATAG,0.0234
18,GCTATTAA,0.0303
19,ACTATTCG,0.224
20,CTACACAG,-0.0209
21,AGATGGAA,0.167
22,CAGCATGC,-0.0241
23,CTTATCTA,0.276
24,CCTCGCCC,0.0221
25,AATAATAG,0.198

row,Sequence,PBM E-score
1,AACATGTG,0.257
2,CTGGACCA,-0.148
3,GTAGTAAA,0.149
4,AACGTACT,0.105
5,CGTTCAAC,0.0923
6,AGATGTAA,0.169
7,GTCGCGAA,-0.0343
8,ATATTAAA,0.35
9,ATCTGCGA,0.00217
10,CCGTAAAC,0.072
11,AATTAGTA,0.308
12,CACGAGAC,-0.11
13,CAATTATG,0.141
14,ATATTAAT,0.362
15,AATGGCAC,0.00736
16,ATGACTAA,0.235
17,GGAACAAA,0.32
18,TTAAGTAA,0.423
19,GCGCTGAA,-0.2
20,CATCGAAA,-0.0105
21,CGCTTAGC,-0.0166
22,ACCAACGC,-0.0288
23,CGGGCCTC,0.0182
24,GGTGAACC,-0.108
25,AAATTATA,0.262

row,Sequence,PBM E-score
1,CTTTATTA,0.0651
2,CCCTATGC,0.0135
3,ATAAATCA,0.185
4,ACATGATA,0.187
5,TCGGAACA,0.29
6,CGGGTGTA,0.0316
7,TAATACCA,0.279
8,ATCCGGAT,0.259
9,ACTACTAT,0.26
10,CTATGATC,-0.0495
11,CGTATTTA,0.308
12,ACGTAATG,0.334
13,ATAAGCTA,0.2
14,ATGATTAG,0.223
15,CTGCTTCA,-0.153
16,CCACGTAA,0.165
17,GTATATTA,0.219
18,CACGGAGG,-0.173
19,CTTAAACC,-0.192
20,ATCTTTAA,0.0357
21,ATTGCTTG,0.177
22,AGCTTATA,0.191
23,GTAAATTA,0.192
24,CTATTAAA,0.00048
25,ACTGTTGA,-0.0374

row,Sequence,PBM E-score
1,CTGGTTTC,0.0335
2,CACTTACG,0.112
3,TAAAGATA,0.171
4,CATAACAA,0.252
5,AGCTTATC,0.204
6,CGTGCGGC,-0.139
7,AGTCGGCA,-0.0519
8,CGGCAGTC,0.0575
9,CTGTCATA,0.0932
10,GTAGGGAA,0.00147
11,ACGAAGAA,0.284
12,ACCTACGT,0.0549
13,AGGTATTG,0.126
14,AGGCTAAT,0.0863
15,CCACCGTA,-0.049
16,ACTGTAAG,0.143
17,ACCAATAC,0.104
18,ATGCATTA,0.341
19,GATTATCC,0.0776
20,CGCCAGGA,-0.0898
21,ATATAAAA,0.154
22,CCTGCGTA,-0.115
23,ATGACTTA,0.149
24,AGCGCTTA,0.157
